Experimental data reported in the supplement of paper PMC10338343.
± gives the standard deviation.

test system: MILI (PIWIL2) piRISC loaded with L1MC piRNA (26 nt); assay: pre-steady-state target cleavage rate (min^-1); guide: L1MC piRNA 5'p-UAACUAAAUACUAUGCAAGCUGUAGG; MIWI and MILI are mouse PIWI proteins and EfPiwi is from a freshwater sponge; tags in brackets are library labels; higher = faster piRNA-guided slicing of the target; details: auxiliary factor: 500 nM mouse GTSF1
Summary of the method: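 The method was Cleave-'n-Seq, in which uncleaved targets from a transcribed, DNA-blocked target RNA library were sequenced after exposure to active affinity-purified piRISC carrying one synthetic guide, with or without GTSF1 partner protein. Reactions contained 0.1 nM library, 1 nM piRISC and, where present, 500 nM GTSF1 in HEPES–potassium acetate buffer at 33 °C for 0–8 or 0–960 min. Reads were normalised to depth and to weakly complementary targets, three trials were pooled, and k3 was capped at 0.0001 min^-1. The pre-steady-state cleavage rate came from a burst-and-steady-state fit.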

Sequence | pre-steady-state target cleavage rate
UCCUGGAUGUCCUUGCAUAGCAUUUAGUUA | 0.0257 ± 0.0079
UCCUGGAUGUCGAAGCAUAGUAUUCUAGUUA | 0.0193 ± 0.0065
UCCUGGAUGACGUUGCAUAGUAUUUACAAA | 0.0104 ± 0.0057
UCCUGGAUGUCCUUGACAUAGUAUUUAGUUA | 0.0214 ± 0.0096
UCCUGGAACAGCUAGCAUAGAAUUUAGUUA | 0.0486 ± 0.0073
UCCUGGAUGUCGAACGUAUGUAUUUUGUAA | < 0.0001
UCCUGGUACAGCUAGCAUAGAAUUUAGUUA | 0.313 ± 0.084
UCCUGGAUGACCUUGCAUAGUAUUUACAAA | 0.114 ± 0.033
UCCUGGAUGUCGAUUCAUAGUAUUUAGUUA | 0.0157 ± 0.0044
UCCUGGAUGACGAUGCAUAGUAUUUAGUAA | 0.128 ± 0.016
UCCUGGAACAGCAUGCAUAGUAUUUACUUA | 0.221 ± 0.034
UCCUGGAACAGCUUGCAUAGUAUUUUGAUA | 0.0833 ± 0.019
UCCUGGUACAGCUUGCAUAGUUAAUAGAAA | 0.00845 ± 0.0048
UCCUGGAACAGCUUGCAUAGUUUUAAGUUA | 0.0465 ± 0.009
UCCUGGAUCAGGUUCCAUAGUAUUUAGUUA | 0.00709 ± 0.004
UCCUGGAUCUCGUUGCAUAGUAUUUAGAAA | 0.141 ± 0.024
UCCUGGAACAGCUUGCAUACUAUUUACUUA | 0.0611 ± 0.015

Sequence | pre-steady-state target cleavage rate
UCCUGGAACAGCUUGCAUAGUAUUUUCUAA | 0.0162 ± 0.0068
UCCUGGUACAGCUUGCAUAGUUUUUAGAUA | 0.0378 ± 0.017
UCCUGGAUGUCGAUGCAUAGUAUUUAUUUA | 0.0578 ± 0.015
UCCUGCUACAGCUUGGUUAGUAUUUAGAAA | 0.018 ± 0.007
UCCUGGAUGUCGAUGUCAUAGUAUUUAGUUA | 0.0067 ± 0.0037
UCCUCCUACACGAUGCAUAGUAUUUUCAAA | 0.0649 ± 0.017
UCCUGGUUCAGCUUGCAUAGUAUUUACAAA | 0.0698 ± 0.021
UCCUGGAUGUCCUUGCAUAGUAUUUACUUA | 0.0499 ± 0.013
UCCUGGAUGUCCUUGCAAAGUAUUUUGUUA | 0.0119 ± 0.0056
UCCUGGAUGAGCUUGCAUACUAUUUACUUA | 0.00478 ± 0.0043
UCCUGGAUCACCUUGCAUAGUUUUUAGUUA | 0.016 ± 0.0061
UCCUGGAUGUGCUUGCAUAGUAUUUAGAUA | 0.0576 ± 0.014
UCCUCCUACAGCUUGCAUAGAAUUUACUUA | 0.0813 ± 0.022
UCCUGGAUGUCCUUGCAUAGUAUUAUCUUA | 0.0177 ± 0.0079
UCCUGGUACAGCAAGCAUAGUAUUUUCAAA | 0.0777 ± 0.022
UCCUGGAUGAGCUUGCAUACUAUUUUGUUA | 0.0073 ± 0.005
UCCUGGAUCAGCUUGCAUAGUAUUAUGAAA | 0.0664 ± 0.016
